Experimental findings from PubChem BioAssay are described below.

A number with no mark means an inactive call. For part of these data: Measured potencies and affinities stand elsewhere. Active and inactive are the calls of the source. Unless noted, how the calls were made is not given here.

The nature of experiment [1]: antimalarial activity against Dd2 strain (AID 2302;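 active means growth inhibition above 50% at the single 2 µM test dose, taken to imply half-maximal potency below 2 µM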;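 further: 0% = DMSO untreated growth and 100% = chloroquine plus artemisinin killed control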). The note with it: P. falciparum Dd2 in RBCs, LDH growth readout, 72 h; at 2 µM; hits give high values.
Experiment [2] is described as follows: human hepatoma cell viability loss – ATP luminescence, cytotoxicity control for P. falciparum antimalarial project, primary screen (AID 2303;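 active means inhibition above 50%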;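 further: 0% = DMSO wells and 100% = digitonin-killed cells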). The note with it: HepG2 viability, 24-48 h, at 10 µM, hits give high values.
For experiment [3], the target named is L-lactate dehydrogenase (Plasmodium falciparum (isolate CDC / Honduras)) (UniProt Q27743). The experiment can be described thus: PfLDH activity inhibition – cell lysate, 3D7 strain, counter-screen for P. falciparum growth inhibition project (AID 2304).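 Further: 0% = vehicle and 100% = reference inhibitor.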 The note with it: P. falciparum 3D7 crude extract, LDH APAD/NBT absorbance; at 2 µM; hits give high values. (Counterscreens check selectivity or assay interference.)
L-lactate dehydrogenase (Plasmodium falciparum (isolate CDC / Honduras)), sequence (Q27743 whole entry, looked up): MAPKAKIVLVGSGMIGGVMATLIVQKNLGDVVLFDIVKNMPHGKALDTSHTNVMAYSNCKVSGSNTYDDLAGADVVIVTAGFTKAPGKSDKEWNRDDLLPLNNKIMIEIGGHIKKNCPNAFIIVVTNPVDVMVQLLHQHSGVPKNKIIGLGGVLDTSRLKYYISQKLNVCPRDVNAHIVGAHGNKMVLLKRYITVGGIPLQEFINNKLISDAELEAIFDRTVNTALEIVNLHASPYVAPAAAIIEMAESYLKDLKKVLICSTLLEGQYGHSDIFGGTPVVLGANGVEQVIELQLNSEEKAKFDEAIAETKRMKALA

Experiment [4] can be described thus: inhibition of 3D7 malaria parasite growth – strain 3D7 (AID 2306).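 Further: 0% = DMSO wells and 100% = chloroquine plus artemisinin control wells.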 The note with it: P. falciparum 3D7 erythrocytic growth, LDH absorbance, 72 h; at 2 µM; hits give high values.
The target in experiment [5] is Calcium-dependent protein kinase 1 (Plasmodium falciparum (isolate 3D7)) (UniProt P62344). The experiment can be described thus: PfCDPK1 kinase inhibitors, biochemical, TCAMS library (AID 1159585; cut-off not given, nearly all actives have IC50 up to about 0.98 µM;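 further: inhibitors leave more ATP so luminescence rises with inhibition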). The note with it: recombinant PfCDPK1, Kinase-Glo ATP depletion luminescence.
Calcium-dependent protein kinase 1 (Plasmodium falciparum (isolate 3D7)), sequence (P62344 whole entry, looked up): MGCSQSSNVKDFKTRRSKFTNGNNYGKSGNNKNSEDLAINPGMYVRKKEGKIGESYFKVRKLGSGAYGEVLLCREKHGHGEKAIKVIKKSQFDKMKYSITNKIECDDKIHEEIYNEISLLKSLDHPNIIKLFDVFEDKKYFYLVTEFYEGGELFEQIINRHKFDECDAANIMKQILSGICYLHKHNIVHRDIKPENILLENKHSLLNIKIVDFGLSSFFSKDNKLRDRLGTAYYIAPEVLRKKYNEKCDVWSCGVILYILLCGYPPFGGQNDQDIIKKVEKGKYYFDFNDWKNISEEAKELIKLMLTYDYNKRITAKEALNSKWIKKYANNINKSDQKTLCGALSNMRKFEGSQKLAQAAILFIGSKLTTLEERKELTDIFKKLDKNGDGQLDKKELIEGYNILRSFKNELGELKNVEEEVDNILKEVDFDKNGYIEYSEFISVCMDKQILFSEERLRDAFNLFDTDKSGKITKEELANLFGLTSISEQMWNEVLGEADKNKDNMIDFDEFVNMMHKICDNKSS
Experiment [6] has as its target Plasmodium falciparum protein kinase 6 (PK6, PF3D7_1337100) (UniProt Q8IDW1). The experiment can be described thus: PfPK6 kinase inhibitors, biochemical, TCAMS library (AID 1159586). The note with it: recombinant PfPK6, Kinase-Glo ATP depletion luminescence.
Experiment [7] addresses Protein kinase 7 (PK7), Plasmodium falciparum 3D7 (PF3D7_0213400) (UniProt Q7YTF7). Briefly: inhibition of Plasmodium PK7 catalytic activity – biochemical, TCAMS antimalarial set, Kinase-Glo luminescence (AID 1159587). The note with it: recombinant PfPK7, Kinase-Glo ATP depletion luminescence. Background: Kinase-Glo reads ATP consumption through a luciferase reaction.
Experiment [8] concerns the target Calcium-dependent protein kinase 4 (Plasmodium falciparum (isolate 3D7)) (UniProt Q8IBS5). The experiment can be described thus: PfCDPK4 kinase inhibitors, biochemical, TCAMS library (AID 1159588; cut-off not given, nearly all actives have IC50 up to about 0.91 µM). The note with it: recombinant PfCDPK4, Kinase-Glo ATP depletion luminescence.

Protein kinase 7 (PK7), Plasmodium falciparum 3D7 (PF3D7_0213400), sequence (Q7YTF7 1-343): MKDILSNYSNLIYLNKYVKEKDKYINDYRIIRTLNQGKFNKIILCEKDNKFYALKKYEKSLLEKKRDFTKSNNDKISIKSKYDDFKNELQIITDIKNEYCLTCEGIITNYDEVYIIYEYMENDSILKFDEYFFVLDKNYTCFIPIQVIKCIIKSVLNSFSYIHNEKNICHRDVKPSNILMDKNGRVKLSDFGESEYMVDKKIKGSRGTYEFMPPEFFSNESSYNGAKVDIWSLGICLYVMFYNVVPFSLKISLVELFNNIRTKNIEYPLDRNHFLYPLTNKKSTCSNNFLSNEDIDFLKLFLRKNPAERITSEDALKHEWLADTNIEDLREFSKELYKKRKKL
Plasmodium falciparum protein kinase 6 (PK6, PF3D7_1337100), sequence (Q8IDW1 1-305): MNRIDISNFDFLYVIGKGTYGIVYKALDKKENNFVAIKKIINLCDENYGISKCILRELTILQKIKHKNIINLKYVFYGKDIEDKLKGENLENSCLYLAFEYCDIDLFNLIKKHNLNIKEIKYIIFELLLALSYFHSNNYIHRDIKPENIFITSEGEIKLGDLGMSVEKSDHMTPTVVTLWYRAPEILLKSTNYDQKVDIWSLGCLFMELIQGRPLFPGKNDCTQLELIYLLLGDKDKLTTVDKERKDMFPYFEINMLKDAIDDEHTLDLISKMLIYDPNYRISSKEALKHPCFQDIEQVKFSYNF
Calcium-dependent protein kinase 4 (Plasmodium falciparum (isolate 3D7)), sequence (Q8IBS5 whole entry, looked up): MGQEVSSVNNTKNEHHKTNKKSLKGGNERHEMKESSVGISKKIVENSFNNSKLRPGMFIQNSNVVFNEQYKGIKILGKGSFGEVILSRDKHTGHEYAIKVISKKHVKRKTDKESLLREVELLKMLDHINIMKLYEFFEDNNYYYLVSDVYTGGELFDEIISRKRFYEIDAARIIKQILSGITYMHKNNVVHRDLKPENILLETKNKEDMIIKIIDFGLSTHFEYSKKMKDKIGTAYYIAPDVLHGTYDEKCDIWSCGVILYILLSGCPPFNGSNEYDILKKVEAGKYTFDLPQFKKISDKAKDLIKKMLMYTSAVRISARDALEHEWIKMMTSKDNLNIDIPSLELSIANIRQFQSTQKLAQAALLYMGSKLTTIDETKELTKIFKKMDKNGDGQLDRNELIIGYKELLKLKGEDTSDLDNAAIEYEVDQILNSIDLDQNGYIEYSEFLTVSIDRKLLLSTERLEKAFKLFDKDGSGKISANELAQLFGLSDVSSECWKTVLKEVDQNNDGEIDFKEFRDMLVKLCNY

The term inhibition denotes the drop in the measured response relative to a control, in per cent. Consider `Cc1cccc(Cl)c1S(=O)(=O)N1CCCCC(c2ccc(C(F)(F)F)cc2)=N1`, for which the growth inhibition in experiment [1] and in experiment [4] was 100% (active) throughout. The inhibition is 5% in experiment [2] and 1% in experiment [3]. In addition, the result in experiment [5], in experiment [6], in experiment [7] and in experiment [8] was inactive.
For the compound `O=C(Nc1ccc(F)c(Cl)c1)NC1CCN(c2ccnc3cc(Cl)ccc23)C1` (stereo not drawn), the growth inhibition in experiment [1] was 74% (active); in experiment [4] it was 101% (active). Further, the inhibition in experiment [2] was 37%; in experiment [3] it was -3%. Moreover, the outcome in experiment [5], in experiment [6], in experiment [7] and in experiment [8] was inactive.
As to `Cc1cc2c3c(N)nc(N)nc3ccc2n1C(C)C`, the growth inhibition in experiment [1] is 0%; in experiment [4], 93% (active). Also, the figures for the inhibition in experiment [2] and in experiment [3] were 70% (active) and 2%, respectively. The result in experiment [5], in experiment [6], in experiment [7] and in experiment [8] was inactive.
As to `O=C(c1ccccc1)N1COCC(CCN2CCC(N3CCCC3)CC2)(c2ccc(Cl)c(Cl)c2)C1` (stereo not drawn), the growth inhibition in experiment [1] was 9%; in experiment [4], 83% (active). Also, the inhibition was 18% in experiment [2] and 0% in experiment [3]. For the same compound, the result in experiment [5], in experiment [6], in experiment [7] and in experiment [8] was inactive.
Consider `COc1cc(NC(=O)CCCCCCCCN2CCN(C)CC2)c2ncccc2c1`, for which the results for the growth inhibition in experiment [1] and in experiment [4] were 36% and 82% (active), respectively. Moreover, the values for the inhibition in experiment [2] and in experiment [3] were 8% and -1%, respectively. For the same compound, the outcome in experiment [5], in experiment [6], in experiment [7] and in experiment [8] was inactive.
As for `O=c1cc(NCCCN(Cc2ccccc2)Cc2ccccc2)[nH]c2ccccc12`, the growth inhibition in experiment [1] was 93% (active); in experiment [4], 100% (active). Further, the inhibition was 7% in experiment [2] and -3% in experiment [3]. In addition, the result in experiment [5], in experiment [6], in experiment [7] and in experiment [8] was inactive.
On to `C=CCN1Cc2c(O)cccc2C(c2ccc(O)c(O)c2)C1` (stereo not drawn), for which the growth inhibition in experiment [1] is 6%; in experiment [4], 97% (active). The figures for the inhibition in experiment [2] and in experiment [3] were -5% and 0%, respectively. The outcome in experiment [5], in experiment [6], in experiment [7] and in experiment [8] was inactive.
Regarding `CCOC(=O)c1cc(Cl)ccc1OCCCON1C(N)=NC(N)=NC1(C)C`, the growth inhibition in experiment [1] is 95% (active); in experiment [4] it was 94% (active). The values for the inhibition in experiment [2] and in experiment [3] were 69% (active) and 3%, respectively. Besides, the result in experiment [5], in experiment [6], in experiment [7] and in experiment [8] was inactive.
With `Clc1ccc(CNCC2CCN(CC3CCCCC3)CC2)cc1Cl`, the figures for the growth inhibition in experiment [1] and in experiment [4] were 6% and 92% (active), respectively. In addition, the inhibition was 18% in experiment [2] and 4% in experiment [3]. The result in experiment [5], in experiment [6], in experiment [7] and in experiment [8] was inactive.
Consider `CN1CCN(CCCN(Cc2ccc(-c3ccc(CNC4CCCC4)cc3)cc2)C(=O)CCC2CCCC2)CC1`, for which the figures for the growth inhibition in experiment [1] and in experiment [4] were 96% (active) and 98% (active), respectively. The inhibition in experiment [2] was 92% (active); in experiment [3] it was 2%. The outcome in experiment [5], in experiment [6], in experiment [7] and in experiment [8] was inactive.
`CC(C)(C(=O)Nc1ccc(C2CCC(NCC3CC3)CC2)c(Cl)c1)c1ccc(C(F)(F)F)cc1` (stereo not drawn): the growth inhibition in experiment [1] is 18%; in experiment [4] it was 97% (active). Further, the inhibition in experiment [2] is 64% (active); in experiment [3] it was -1%. Also, the outcome in experiment [5], in experiment [6], in experiment [7] and in experiment [8] was inactive.
As to `O=C(Nc1ccc(Cl)cc1)Nc1ccc(Cn2ncc(N3CCCNCC3)c(Cl)c2=O)cc1`, the growth inhibition is 11% in experiment [1] and 85% (active) in experiment [4]. Moreover, the inhibition was 49% in experiment [2] and 1% in experiment [3]. Also, the outcome in experiment [5], in experiment [6], in experiment [7] and in experiment [8] was inactive.
With `Oc1ccc2c(c1NCC1CCCCC1)CCCC2`, the growth inhibition in experiment [1] and in experiment [4] was 99% (active) throughout. Further, the inhibition in experiment [2] was 11%; in experiment [3], 0%. Besides, the result in experiment [5], in experiment [6], in experiment [7] and in experiment [8] was inactive.
Take `COCCNCc1cccc(-c2ccc3nccc(Nc4cc(O)ccc4C)c3c2)c1`: the growth inhibition in experiment [1] was 92% (active); in experiment [4], 101% (active). For the same compound, the values for the inhibition in experiment [2] and in experiment [3] were -1% and 4%, respectively. Besides, the outcome in experiment [5], in experiment [6], in experiment [7] and in experiment [8] was inactive.
For `Fc1ccc(NC(=S)NN=Cc2ccccn2)cc1`, the figures for the growth inhibition in experiment [1] and in experiment [4] were 67% (active) and 95% (active), respectively. The figures for the inhibition in experiment [2] and in experiment [3] were 56% (active) and -1%, respectively. Besides, the result in experiment [5], in experiment [6], in experiment [7] and in experiment [8] was inactive.
In the case of `O=C(NC1CCN(c2ccnc3cc(Cl)ccc23)C1)c1ccc(F)cc1F` (stereo not drawn), the growth inhibition in experiment [1] and in experiment [4] was 100% (active) throughout. Moreover, the inhibition was 31% in experiment [2] and 2% in experiment [3]. Also, the result in experiment [5], in experiment [6], in experiment [7] and in experiment [8] was inactive.
For the compound `CC(C)Cc1cnc2nc(N)nc(N)c2c1`, the figures for the growth inhibition in experiment [1] and in experiment [4] were -2% and 98% (active), respectively. Also, the inhibition in experiment [2] is 66% (active); in experiment [3], 1%. In addition, the outcome in experiment [5], in experiment [6], in experiment [7] and in experiment [8] was inactive.
In the case of `CCN(CC)S(=O)(=O)n1ncc2c3c(N)nc(N)nc3ccc21`, the growth inhibition in experiment [1] was 16%; in experiment [4] it was 93% (active). The inhibition in experiment [2] was 67% (active); in experiment [3], 3%. Further, the outcome in experiment [5], in experiment [6], in experiment [7] and in experiment [8] was inactive.
Regarding `O=C(CSc1n[nH]c(=O)n1Cc1ccccc1)Nc1ccccc1-c1ccccc1`, the growth inhibition in experiment [1] was 36%; in experiment [4], 89% (active). In addition, the inhibition in experiment [2] was -8%; in experiment [3], 3%. Also, the outcome in experiment [5], in experiment [6], in experiment [7] and in experiment [8] was inactive.
As for `CN1CCN(CC(=O)Nc2ccc(-c3ccc(-c4nc5ccc(C(F)(F)F)cc5[nH]4)s3)cc2)CC1`, the growth inhibition was 73% (active) in experiment [1] and 102% (active) in experiment [4]. Further, the inhibition in experiment [2] is 84% (active); in experiment [3] it was 5%. Further, the result in experiment [5], in experiment [6], in experiment [7] and in experiment [8] was inactive.
As for `Cc1cc(N[C@@H](Cc2ccccc2)C(=O)Nc2ccccc2)nc(NCCc2ccc(F)cc2)n1`, the growth inhibition in experiment [1] is 81% (active); in experiment [4], 96% (active). The inhibition in experiment [2] was 26%; in experiment [3], 0%. For the same compound, the outcome in experiment [5], in experiment [6], in experiment [7] and in experiment [8] was inactive.
